Inconclusive results are not listed. Activity calls are given as the source filed them. Calls come from the whole dose curve; as a rule, active = well fitted curve in the direction sought with a large enough effect (not every such curve was filed as active); inconclusive = small, poorly fitted or top-dose-only effect, or effect the other way, or another doubt; inactive = no such curve, though single readings can be large or run the other way.
Assay: Cell viability assay for measurement of the protective activity of small molecules against cell death caused by Zika virus infection in human neural progenitor cells (hNPCs);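 note: 0% = ZIKV-infected cells without compound and 100% = uninfected cells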
Conditions: hNPC ZIKV-induced death protection, ATP luminescence, 72 h; series mostly up to 46.1 µM; protection, negative = more death: at the top concentration
In short: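 Human neural progenitor cells pretreated 1 h with compounds, then infected with Zika virus at 2 FFU/cell for 72 h at 37 C. Viability read as ATP-content luminescence; values are percent inhibition of the virus-induced viability loss.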

| SMILES | protection, negative = more death |
| --- | --- |
| CC[C@@]1(O)C[C@H](O[C@H]2C[C@H](N(C)C)[C@H](O[C@H]3C[C@H](O)[C@H](O[C@H]4CCC(=O)[C@H](C)O4)[C@H](C)O3)[C@H](C)O2)c2c(cc3c(c2O)C(=O)c2c(O)cccc2C3=O)[C@@H]1C(=O)OC | -71% (inactive) |
| O=C(Nc1cc2cc[nH]c2cn1)c1ccccc1 | -76.8% (inactive) |
| COc1cccc(-c2cc(=O)c3ccccc3o2)c1N | -47.7% (inactive) |
| CC(C)OC(=O)CCCC=CC[C@@H]1[C@H](C=C[C@@H](O)COc2cccc(C(F)(F)F)c2)[C@H](O)C[C@@H]1O | -31% (inactive) |
| N#CC1(c2ccc(NC(=O)c3cccnc3NCc3ccncc3)cc2)CCCC1 | -13.3% (inactive) |
| O=C(O)c1cccc(-c2noc(-c3ccccc3F)n2)c1 | -65.3% (inactive) |
| O=C(O)Cc1ccc(-c2ccccc2)cc1 | -0.374% (inactive) |
| Cc1cccc(C#Cc2ccccc2)n1 | 6.09% (inactive) |
| CN(C)c1ccc(C(=C2C=CC(=[N+](C)C)C=C2)c2ccccc2)cc1 | -80.4% (inactive) |
| Oc1ccc(/C=C/c2cc(O)cc(O)c2)cc1 | -73.8% (inactive) |
| COCCn1c2c([n+](Cc3cnccn3)c1C)C(=O)c1ccccc1C2=O | -79.9% (inactive) |
| Cc1c(NC(=O)c2ccc(C(C)(C)C)cc2)cccc1-c1cn(C)c(=O)c(Nc2ccc(C(=O)N3CCOCC3)cc2)n1 | -49.7% (inactive) |
| CC1(C)Cc2c(sc(NC(=S)NC(=O)c3ccccc3)c2C(=O)O)CO1 | 2.37% (inactive) |
| N#C/C(=C\c1ccc(O)c(O)c1)C(=O)Nc1ccccc1 | -61.2% (inactive) |
| O=C1c2ccccc2C(=O)c2c1ccc(O)c2O | -21.6% (inactive) |
| CC(O)=C(C#N)C(=O)Nc1ccc(C(F)(F)F)cc1 | -61.6% (inactive) |
| CC=CC[C@@H](C)C(=O)[C@H]1C(=O)N[C@@H](C(C)C)C(=O)N(C)CC(=O)N(C)[C@@H](CC(C)C)C(=O)N[C@@H](C(C)C)C(=O)N(C)[C@@H](CC(C)C)C(=O)N[C@@H](C)C(=O)N[C@H](C)C(=O)N(C)[C@@H](CC(C)C)C(=O)N(C)[C@@H](CC(C)C)C(=O)N(C)[C@@H](C(C)C)C(=O)N1C | -38.7% (inactive) |

| SMILES | protection, negative = more death |
| --- | --- |
| C[C@@H]1CCN(C(=O)CC#N)C[C@H]1N(C)c1ncnc2[nH]ccc12 | 8.69% (inactive) |
| O=C(Nc1ccc(C(=O)O)c(O)c1)c1ccccc1 | 15% (inactive) |
| COc1cc2nc(N3CCN(C(=O)C4CCCO4)CC3)nc(N)c2cc1OC (centres undefined) | 5.27% (inactive) |
| CC1=C(CO)C(=O)O[C@@H]([C@@H](C)[C@H]2CC[C@H]3[C@@H]4C[C@H]5O[C@]56[C@@H](O)C=CC(=O)[C@]6(C)[C@@H]4CC[C@]23C)C1 | -5.61% (inactive) |
| COc1cc(NC(C)CCCN)c2ncccc2c1 (centres undefined) | -55.6% (inactive) |
| CC(C(=O)O)c1ccc(-c2ccccc2)c(F)c1 (centres undefined) | -5.89% (inactive) |
| CC(=Cc1ccccc1)C=C1SC(=S)N(CC(=O)O)C1=O | -16.5% (inactive) |
| C=CCCCCCCCCC(=O)O | 5.55% (inactive) |
| CC(C(=O)O)c1ccc2c(c1)[nH]c1ccc(Cl)cc12 (centres undefined) | 8.12% (inactive) |
| O=C(O)c1cc([N+](=O)[O-])ccc1NCCCc1ccccc1 | -2.84% (inactive) |
| CN1CCN(c2cc3c(nn2)Oc2ccccc2N3C)CC1 | 8.35% [at 23.8 µM] (inactive) |
| O=C1C[C@@H](c2ccc(O)cc2)Oc2cc(O)cc(O)c21 | -22.1% (inactive) |
| O=c1[nH]nc(Sc2ncc([N+](=O)[O-])s2)n1-c1ccc2c(c1)OCCO2 | -79.3% (inactive) |
| Nc1c(S(=O)(=O)O)cc(Nc2ccc(Nc3nc(Cl)nc(Nc4ccc(S(=O)(=O)O)cc4)n3)c(S(=O)(=O)O)c2)c2c1C(=O)c1ccccc1C2=O | -33.4% (inactive) |
| CCN1/C(=C/C=C/c2sc3ccccc3[n+]2CC)Sc2ccccc21 | -80.2% [at 23.8 µM] (inactive) |
| O=C(/C=C/c1ccccc1)NCCO | 9.32% (inactive) |
| CCOCCOC(=O)/C=C/c1ccc(OC)cc1 | -28.4% (inactive) |
